Test in all cases: DAPPL (digital affinity profiling via proximity ligation, sequencing); 10 mM Tris-HCl pH 7.5, 50 mM NaCl, 1 mM DTT, 4% glycerol, room temperature, 30 min; GST-TFs on glutathione beads, 16-mer random dsDNA library, 0.1% formaldehyde crosslink after washing; high values mean tight binding
Conditions in all cases: protein: recombinant; tags: N-terminal GST; dsDNA, one strand shown

The target of one test is T1, FLI1 (Homo sapiens, UniProt Q01543 1-452).
T1 sequence: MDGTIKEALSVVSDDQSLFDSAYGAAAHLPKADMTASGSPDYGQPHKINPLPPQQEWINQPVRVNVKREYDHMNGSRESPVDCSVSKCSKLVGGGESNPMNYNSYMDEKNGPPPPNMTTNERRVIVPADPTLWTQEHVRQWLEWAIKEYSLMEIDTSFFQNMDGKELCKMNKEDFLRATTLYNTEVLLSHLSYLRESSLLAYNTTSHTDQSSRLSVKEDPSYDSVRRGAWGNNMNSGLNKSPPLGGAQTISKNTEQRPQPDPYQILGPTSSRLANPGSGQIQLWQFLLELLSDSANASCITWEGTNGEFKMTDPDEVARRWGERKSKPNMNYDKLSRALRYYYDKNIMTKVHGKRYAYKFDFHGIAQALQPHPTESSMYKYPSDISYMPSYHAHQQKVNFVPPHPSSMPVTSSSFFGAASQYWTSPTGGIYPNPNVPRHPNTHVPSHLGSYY
The method in brief: (§1)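 Pools were built from human transcription factors expressed in yeast as GST fusions, captured on glutathione beads and DNA-barcoded, along with a tag-only sample. Incubation with 200 nmole of a 16-mer random double-stranded DNA library lasted 30 min at room temperature in Tris/NaCl/DTT/glycerol buffer, and was followed by washing, 0.1% formaldehyde crosslinking, proximity ligation, PCR amplification and Illumina NextSeq500 sequencing. Binding signal is the quotient of each hexamer's read frequency for a factor and its frequency for the tag-only sample.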

In another test the target is T2, ELK1 (Homo sapiens, UniProt P19419 1-428).
T2 sequence: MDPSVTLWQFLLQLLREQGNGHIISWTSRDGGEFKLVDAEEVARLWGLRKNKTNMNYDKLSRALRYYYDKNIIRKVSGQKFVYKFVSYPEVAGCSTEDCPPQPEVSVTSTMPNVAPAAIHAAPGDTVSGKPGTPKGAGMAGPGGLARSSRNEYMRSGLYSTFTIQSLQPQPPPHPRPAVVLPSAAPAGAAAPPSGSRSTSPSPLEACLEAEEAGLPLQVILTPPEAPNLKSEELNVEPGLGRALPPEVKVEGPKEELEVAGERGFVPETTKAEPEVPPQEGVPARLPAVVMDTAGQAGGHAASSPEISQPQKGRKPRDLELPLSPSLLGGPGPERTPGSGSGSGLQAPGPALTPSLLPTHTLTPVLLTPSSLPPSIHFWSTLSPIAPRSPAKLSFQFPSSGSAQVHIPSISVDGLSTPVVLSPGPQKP
A digest of the protocol: as §1

For a further test, the target named is T3, GABPA (Homo sapiens, UniProt Q06546 1-454).
T3 sequence: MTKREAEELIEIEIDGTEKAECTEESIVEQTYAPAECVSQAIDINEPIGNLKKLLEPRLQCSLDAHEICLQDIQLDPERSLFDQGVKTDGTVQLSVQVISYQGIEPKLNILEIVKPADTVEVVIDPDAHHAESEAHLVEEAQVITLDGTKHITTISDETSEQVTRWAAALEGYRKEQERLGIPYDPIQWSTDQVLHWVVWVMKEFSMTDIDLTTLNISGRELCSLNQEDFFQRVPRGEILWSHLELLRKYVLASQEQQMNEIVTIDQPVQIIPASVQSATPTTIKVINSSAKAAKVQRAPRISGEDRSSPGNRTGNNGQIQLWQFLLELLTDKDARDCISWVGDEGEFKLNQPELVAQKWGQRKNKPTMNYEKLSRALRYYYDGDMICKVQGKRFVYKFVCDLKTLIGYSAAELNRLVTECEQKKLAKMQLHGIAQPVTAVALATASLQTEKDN
A digest of the protocol:
as §1

The target in the next test is T4, ERG (Homo sapiens, UniProt P11308 1-479).
T4 sequence: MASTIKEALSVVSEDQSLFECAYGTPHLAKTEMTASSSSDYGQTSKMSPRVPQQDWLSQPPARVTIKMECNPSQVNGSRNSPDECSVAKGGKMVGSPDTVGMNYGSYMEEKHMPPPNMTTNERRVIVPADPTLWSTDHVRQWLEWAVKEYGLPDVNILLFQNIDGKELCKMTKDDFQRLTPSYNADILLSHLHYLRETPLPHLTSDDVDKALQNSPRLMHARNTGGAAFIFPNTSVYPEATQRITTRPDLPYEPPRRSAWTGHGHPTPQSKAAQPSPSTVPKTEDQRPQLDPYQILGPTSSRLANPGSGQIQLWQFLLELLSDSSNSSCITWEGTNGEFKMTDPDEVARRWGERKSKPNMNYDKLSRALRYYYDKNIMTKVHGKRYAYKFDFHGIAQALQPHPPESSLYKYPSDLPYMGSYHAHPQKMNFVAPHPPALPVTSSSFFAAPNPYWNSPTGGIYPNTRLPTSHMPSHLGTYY
A digest of the protocol: as §1

The target in the next test is ELF1 (Homo sapiens, UniProt P32519 1-619). A digest of the protocol: as §1
A further test concerns the target T5, EHF (Homo sapiens, UniProt Q9NZC4 1-300).
T5 sequence: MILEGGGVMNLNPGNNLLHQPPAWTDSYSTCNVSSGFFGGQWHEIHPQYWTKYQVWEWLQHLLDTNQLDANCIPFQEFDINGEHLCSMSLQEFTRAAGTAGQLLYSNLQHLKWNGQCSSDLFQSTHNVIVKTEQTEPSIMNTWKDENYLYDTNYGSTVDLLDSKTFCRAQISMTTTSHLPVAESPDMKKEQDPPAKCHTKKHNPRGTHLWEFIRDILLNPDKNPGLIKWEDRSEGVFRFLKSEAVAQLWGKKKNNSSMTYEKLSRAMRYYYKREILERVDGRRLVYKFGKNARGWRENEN
A digest of the protocol:
as §1

Another test deals with SPI1 (Homo sapiens, UniProt P17947 1-270). The method in brief: as §1
In another test the target is SPIB (Homo sapiens, UniProt Q01892 1-262). The method in brief: as §1
A further test concerns the target T6, ELK3 (Homo sapiens, UniProt P41970 1-407).
T6 sequence: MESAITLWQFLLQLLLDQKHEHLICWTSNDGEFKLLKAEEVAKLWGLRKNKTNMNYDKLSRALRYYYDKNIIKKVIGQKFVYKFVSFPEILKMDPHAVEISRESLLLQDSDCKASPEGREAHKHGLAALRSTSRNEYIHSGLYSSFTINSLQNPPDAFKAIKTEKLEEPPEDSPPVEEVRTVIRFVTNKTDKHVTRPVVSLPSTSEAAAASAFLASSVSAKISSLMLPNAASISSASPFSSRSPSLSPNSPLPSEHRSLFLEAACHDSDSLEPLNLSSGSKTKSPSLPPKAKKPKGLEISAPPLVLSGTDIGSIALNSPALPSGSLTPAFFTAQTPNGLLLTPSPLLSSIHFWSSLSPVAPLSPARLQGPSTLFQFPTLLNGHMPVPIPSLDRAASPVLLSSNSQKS
The method in brief:
as §1

The target in the next test is T7, FEV (Homo sapiens, UniProt Q99581 1-238).
T7 sequence: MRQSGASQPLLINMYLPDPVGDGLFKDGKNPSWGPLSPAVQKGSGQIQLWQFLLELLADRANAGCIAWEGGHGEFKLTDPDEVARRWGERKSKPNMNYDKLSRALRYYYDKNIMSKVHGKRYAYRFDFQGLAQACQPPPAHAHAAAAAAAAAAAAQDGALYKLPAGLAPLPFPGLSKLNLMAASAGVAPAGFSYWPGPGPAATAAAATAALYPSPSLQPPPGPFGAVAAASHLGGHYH
The method in brief: as §1

The target of the next test is ETV5 (Homo sapiens, UniProt P41161 1-510). A digest of the protocol:
as §1

Another test has as its target ELF4 (Homo sapiens, UniProt Q99607 1-663). The method in brief:
as §1

The target of the next test is ETV1 (Homo sapiens, UniProt P50549 1-477). A digest of the protocol:
as §1

The target of a further test is T8, ERF (Homo sapiens, UniProt P50548 1-548).
T8 sequence: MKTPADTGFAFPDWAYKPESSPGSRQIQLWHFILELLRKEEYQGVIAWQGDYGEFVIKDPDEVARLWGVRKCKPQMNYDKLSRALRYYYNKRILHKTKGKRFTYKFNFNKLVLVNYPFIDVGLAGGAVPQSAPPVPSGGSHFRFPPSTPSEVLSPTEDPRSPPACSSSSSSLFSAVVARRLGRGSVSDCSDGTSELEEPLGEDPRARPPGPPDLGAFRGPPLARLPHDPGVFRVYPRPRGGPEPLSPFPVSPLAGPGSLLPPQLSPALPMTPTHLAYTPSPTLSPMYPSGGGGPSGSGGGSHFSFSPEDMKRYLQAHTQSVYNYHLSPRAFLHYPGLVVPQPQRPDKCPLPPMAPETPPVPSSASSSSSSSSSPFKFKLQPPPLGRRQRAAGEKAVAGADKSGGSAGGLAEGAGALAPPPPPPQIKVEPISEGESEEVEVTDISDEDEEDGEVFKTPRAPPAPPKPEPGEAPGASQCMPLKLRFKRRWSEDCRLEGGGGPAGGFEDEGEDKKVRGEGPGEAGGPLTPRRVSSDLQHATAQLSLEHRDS
The method in brief: as §1

Another test has as its target T9, ETV3L (Homo sapiens, UniProt Q6ZN32 1-361).
T9 sequence: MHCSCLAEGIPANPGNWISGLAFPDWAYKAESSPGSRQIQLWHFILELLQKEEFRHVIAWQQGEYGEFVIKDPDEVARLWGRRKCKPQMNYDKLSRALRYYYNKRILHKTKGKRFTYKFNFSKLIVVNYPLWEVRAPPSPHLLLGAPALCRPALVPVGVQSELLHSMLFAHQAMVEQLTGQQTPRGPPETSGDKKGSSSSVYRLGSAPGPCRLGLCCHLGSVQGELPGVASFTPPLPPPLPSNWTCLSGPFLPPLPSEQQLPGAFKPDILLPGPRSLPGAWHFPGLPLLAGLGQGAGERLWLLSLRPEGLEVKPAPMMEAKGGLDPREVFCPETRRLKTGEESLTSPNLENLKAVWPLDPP
A digest of the protocol:
as §1

The next test addresses T10, ETS2 (Homo sapiens, UniProt P15036 1-469).
T10 sequence: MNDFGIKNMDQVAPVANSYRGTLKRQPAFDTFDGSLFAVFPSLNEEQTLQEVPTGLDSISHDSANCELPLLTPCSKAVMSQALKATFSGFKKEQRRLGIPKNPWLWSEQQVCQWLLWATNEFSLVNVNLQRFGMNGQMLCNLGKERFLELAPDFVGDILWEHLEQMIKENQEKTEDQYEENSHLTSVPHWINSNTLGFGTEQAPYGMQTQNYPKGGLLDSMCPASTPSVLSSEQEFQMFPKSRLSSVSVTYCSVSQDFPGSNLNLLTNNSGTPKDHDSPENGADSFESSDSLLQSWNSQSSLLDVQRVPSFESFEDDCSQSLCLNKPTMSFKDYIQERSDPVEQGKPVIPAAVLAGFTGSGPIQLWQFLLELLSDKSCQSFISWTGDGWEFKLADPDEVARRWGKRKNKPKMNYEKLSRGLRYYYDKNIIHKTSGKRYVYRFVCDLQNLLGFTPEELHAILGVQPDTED
The method in brief: as §1

The target in a further test is T11, ELF5 (Homo sapiens, UniProt Q9UKW6-2 1-255).
T11 sequence: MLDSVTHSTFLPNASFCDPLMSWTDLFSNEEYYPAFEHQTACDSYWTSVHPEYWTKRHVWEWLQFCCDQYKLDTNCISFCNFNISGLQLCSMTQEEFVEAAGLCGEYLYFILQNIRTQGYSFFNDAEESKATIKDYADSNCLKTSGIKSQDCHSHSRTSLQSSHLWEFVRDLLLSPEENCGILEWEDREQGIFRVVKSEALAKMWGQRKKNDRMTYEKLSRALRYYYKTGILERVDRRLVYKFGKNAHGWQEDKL
A digest of the protocol: as §1

For another test, the target named is T12, ETV3 (Homo sapiens, UniProt P41162-2 1-143).
T12 sequence: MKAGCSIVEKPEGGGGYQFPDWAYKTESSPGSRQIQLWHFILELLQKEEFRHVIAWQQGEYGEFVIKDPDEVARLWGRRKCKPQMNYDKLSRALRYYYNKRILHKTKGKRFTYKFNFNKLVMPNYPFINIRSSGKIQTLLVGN
A digest of the protocol: as §1

A further test addresses ETV6 (Homo sapiens, UniProt P41212 1-452). The method in brief:
as §1

From PMC7862700, “An all-to-all approach to the identification of sequence-specific readers for epigenetic DNA modifications on cytosine” come the findings set out here.

Sequence of ETV1 (P50549 whole entry): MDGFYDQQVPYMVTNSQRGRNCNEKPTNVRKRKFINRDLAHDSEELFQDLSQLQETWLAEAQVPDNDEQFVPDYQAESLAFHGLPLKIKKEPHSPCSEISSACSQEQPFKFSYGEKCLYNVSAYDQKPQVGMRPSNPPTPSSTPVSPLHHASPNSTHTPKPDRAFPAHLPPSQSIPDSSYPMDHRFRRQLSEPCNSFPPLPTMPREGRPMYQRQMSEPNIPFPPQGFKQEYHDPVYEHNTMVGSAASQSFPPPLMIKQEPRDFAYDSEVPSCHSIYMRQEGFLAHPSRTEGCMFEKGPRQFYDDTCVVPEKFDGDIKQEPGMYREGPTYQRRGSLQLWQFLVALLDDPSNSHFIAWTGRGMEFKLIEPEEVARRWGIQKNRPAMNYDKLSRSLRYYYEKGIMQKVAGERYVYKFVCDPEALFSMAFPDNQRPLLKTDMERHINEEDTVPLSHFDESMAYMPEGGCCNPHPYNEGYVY
Sequence of ETV5 (P41161 whole entry): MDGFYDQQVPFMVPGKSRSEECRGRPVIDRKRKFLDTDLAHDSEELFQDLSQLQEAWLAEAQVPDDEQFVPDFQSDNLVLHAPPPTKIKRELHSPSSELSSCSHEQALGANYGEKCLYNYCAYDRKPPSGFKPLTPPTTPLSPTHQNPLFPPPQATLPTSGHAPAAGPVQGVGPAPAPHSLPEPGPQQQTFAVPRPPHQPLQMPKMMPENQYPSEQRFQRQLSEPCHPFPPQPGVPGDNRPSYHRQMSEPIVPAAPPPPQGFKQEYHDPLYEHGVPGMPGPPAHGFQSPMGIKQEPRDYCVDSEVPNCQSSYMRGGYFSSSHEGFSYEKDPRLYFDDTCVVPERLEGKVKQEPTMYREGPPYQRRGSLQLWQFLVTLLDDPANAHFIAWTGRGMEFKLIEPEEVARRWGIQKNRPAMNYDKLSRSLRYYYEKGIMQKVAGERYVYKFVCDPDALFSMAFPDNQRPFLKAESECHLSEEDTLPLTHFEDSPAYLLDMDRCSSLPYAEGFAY
Sequence of ETV6 (P41212 whole entry): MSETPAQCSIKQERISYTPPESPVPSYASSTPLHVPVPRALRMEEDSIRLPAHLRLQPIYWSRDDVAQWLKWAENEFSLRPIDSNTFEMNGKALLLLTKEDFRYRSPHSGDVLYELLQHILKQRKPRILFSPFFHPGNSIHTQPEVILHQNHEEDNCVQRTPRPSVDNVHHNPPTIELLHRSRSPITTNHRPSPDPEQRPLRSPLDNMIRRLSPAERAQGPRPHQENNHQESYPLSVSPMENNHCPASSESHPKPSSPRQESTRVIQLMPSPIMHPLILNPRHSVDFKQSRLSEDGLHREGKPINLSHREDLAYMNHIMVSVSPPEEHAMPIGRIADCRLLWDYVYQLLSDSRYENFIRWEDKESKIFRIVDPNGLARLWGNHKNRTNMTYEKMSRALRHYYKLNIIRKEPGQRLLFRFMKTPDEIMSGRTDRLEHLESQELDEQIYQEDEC
Sequence of ELF1 (P32519 whole entry): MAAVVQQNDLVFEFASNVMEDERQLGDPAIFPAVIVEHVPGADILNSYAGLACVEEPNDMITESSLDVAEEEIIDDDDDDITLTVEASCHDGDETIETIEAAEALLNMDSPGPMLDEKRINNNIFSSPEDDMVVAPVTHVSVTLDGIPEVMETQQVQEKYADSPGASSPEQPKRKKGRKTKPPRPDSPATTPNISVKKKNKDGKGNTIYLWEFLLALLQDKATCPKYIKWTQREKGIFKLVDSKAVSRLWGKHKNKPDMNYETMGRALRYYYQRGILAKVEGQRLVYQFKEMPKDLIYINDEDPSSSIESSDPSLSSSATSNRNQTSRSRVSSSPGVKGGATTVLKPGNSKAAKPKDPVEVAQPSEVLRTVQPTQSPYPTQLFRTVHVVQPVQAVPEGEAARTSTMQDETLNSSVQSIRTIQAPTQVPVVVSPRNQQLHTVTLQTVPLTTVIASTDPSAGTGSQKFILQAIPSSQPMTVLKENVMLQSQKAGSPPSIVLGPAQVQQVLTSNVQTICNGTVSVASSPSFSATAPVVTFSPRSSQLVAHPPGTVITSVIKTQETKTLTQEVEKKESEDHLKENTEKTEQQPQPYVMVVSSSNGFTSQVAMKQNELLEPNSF
Sequence of SPIB (Q01892 whole entry): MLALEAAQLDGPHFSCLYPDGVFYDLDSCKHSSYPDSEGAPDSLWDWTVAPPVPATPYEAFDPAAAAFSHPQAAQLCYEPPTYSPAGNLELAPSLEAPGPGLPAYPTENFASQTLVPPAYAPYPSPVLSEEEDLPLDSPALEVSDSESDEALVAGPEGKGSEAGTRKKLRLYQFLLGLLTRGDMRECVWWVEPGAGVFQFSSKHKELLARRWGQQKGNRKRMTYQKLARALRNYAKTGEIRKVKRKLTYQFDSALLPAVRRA
Sequence of ELF4 (Q99607 whole entry): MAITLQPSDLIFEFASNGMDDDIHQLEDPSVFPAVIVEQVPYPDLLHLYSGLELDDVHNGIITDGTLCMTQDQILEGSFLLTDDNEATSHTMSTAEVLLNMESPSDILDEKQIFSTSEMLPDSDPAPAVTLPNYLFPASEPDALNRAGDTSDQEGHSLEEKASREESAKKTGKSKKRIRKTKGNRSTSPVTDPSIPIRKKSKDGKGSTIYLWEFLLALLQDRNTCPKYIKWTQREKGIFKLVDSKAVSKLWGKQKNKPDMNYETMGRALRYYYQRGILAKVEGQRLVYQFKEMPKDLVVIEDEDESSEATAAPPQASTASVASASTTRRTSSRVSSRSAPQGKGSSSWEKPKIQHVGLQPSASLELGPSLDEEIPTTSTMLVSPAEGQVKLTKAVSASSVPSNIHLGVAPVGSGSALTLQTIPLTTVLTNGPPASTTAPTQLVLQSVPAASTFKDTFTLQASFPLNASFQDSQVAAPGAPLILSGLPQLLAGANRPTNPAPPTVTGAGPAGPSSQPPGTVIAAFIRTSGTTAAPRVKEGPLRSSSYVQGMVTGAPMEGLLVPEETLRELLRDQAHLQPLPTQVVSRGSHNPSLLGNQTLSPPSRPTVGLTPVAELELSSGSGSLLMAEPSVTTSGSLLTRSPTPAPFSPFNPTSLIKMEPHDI

In the case of ATTGGC, the binding signal with FLI1 was 1.23 fold enrichment (6-mer frequency, TF over GST control); in the test with ELK1 it was 1.11 fold enrichment (6-mer frequency, TF over GST control); with GABPA, 1.09 fold enrichment (6-mer frequency, TF over GST control); with ERG it was 1.05 fold enrichment (6-mer frequency, TF over GST control); with ELF1, 1.13 fold enrichment (6-mer frequency, TF over GST control); with EHF, 1.15 fold enrichment (6-mer frequency, TF over GST control). In addition, the binding signal in the test with SPI1 was 1.01 fold enrichment (6-mer frequency, TF over GST control); with SPIB, 1.13 fold enrichment (6-mer frequency, TF over GST control); with ELK3 it was 1.16 fold enrichment (6-mer frequency, TF over GST control); in the test with FEV it was 1.13 fold enrichment (6-mer frequency, TF over GST control); with ETV5 it was 1.07 fold enrichment (6-mer frequency, TF over GST control); with ELF4 it was 1.14 fold enrichment (6-mer frequency, TF over GST control). Further, the binding signal is 1.11 fold enrichment (6-mer frequency, TF over GST control) with ETV1; 1.15 fold enrichment (6-mer frequency, TF over GST control) with ERF; 1.18 fold enrichment (6-mer frequency, TF over GST control) with ETV3L; 1.18 fold enrichment (6-mer frequency, TF over GST control) with ETS2; 1.08 fold enrichment (6-mer frequency, TF over GST control) with ELF5; 1.09 fold enrichment (6-mer frequency, TF over GST control) with ETV3. Also, the binding signal with ETV6 was 1.13 fold enrichment (6-mer frequency, TF over GST control).
